The full list was thinned out, with hits kept by preference.
BL2 CD40 inh = inhibitors of CD40-induced NF-kB signaling, primary screen, BL2 cells, luciferase reporter, single point | inhibition, % at 10 µM | AID 1053188, 2014 | 83,000 tested, 0.94% active | CD40L-induced, 4 h;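 active = mean inhibition of at least 50% with a set share of replicates also reaching that level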;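 note: 0% = neutral control wells and 100% = IKK inhibitor VII at 50 µM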
* marks the source's active call; other numbers are inactive results; [ ] = dose if it differs, or a comment.

How did CC(C)NC(=O)N1[C@H](C#N)[C@@H](c2ccc(C#CC3CCCC3)cc2)[C@H]1CO do in these assays?
BL2 CD40 inh: -2

How did O=C(Oc1ccccc1C(=O)Oc1ccccc1)c1cccnc1 do in these assays?
BL2 CD40 inh: -10

How did CCCNC(=O)N1CC2(CCN(CC3CCCC3)CC2)c2c(n(C)c3cc(OC)ccc23)[C@H]1CO do in these assays?
BL2 CD40 inh: 5

How did COc1ccc(CN(C)C[C@H]2Oc3ccc(NC(=O)Cc4cn(C)c5ccccc45)cc3CC(=O)N([C@@H](C)CO)C[C@@H]2C)cc1 do in these assays?
BL2 CD40 inh: 6

How did C[C@H](O)C#Cc1ccc([C@H]2[C@@H](CO)N3CCCCN(C(=O)c4ccc5c(c4)OCO5)C[C@H]23)cc1 do in these assays?
BL2 CD40 inh: 1[25 µM]

How did COc1ccc(Cl)cc1N(C(C)C(=O)O)S(C)(=O)=O (stereo not drawn) do in these assays?
BL2 CD40 inh: -1

Results for CC(=O)N1[C@H](CO)[C@H](c2ccc(C3=CCCC3)cc2)C12CN(C(=O)NC(C)C)C2 ?
BL2 CD40 inh: -15[25 µM]

Results for C#C[C@]1(O)CC[C@H]2[C@@H]3CCc4cc(OC5CCCC5)ccc4[C@H]3CC[C@@]21C ?
BL2 CD40 inh: 52*

What do the screens show for `COc1c(C)c2c(c(O)c1C/C=C(/C)CCC(=O)O)C(=O)OC2`?
BL2 CD40 inh: -9[25 µM]

How did Cc1ccc(C)c(C(=O)c2c(C)nc3sccn23)c1 do in these assays?
BL2 CD40 inh: 9

How did O=C(C[C@@H]1C[C@@H]2c3cc(NC(=O)C4CCC4)ccc3O[C@@H]2[C@@H](CO)O1)NCCc1ccccc1 do in these assays?
BL2 CD40 inh: 15[25 µM]

What do the screens show for `N#C[C@@H]1[C@H](c2ccc(C3=CCCC3)cc2)[C@H](CO)N1C(=O)NC1CCCCC1`?
BL2 CD40 inh: 43[25 µM]

Results for Cc1nn(Cc2ccccc2)c(C)c1C(=O)OCC(=O)c1cc(C)n(CC(F)(F)F)c1C ?
BL2 CD40 inh: 11

Results for COC(=O)Cn1cnc2sc3c(c2c1=O)CCCC3 ?
BL2 CD40 inh: 3

Results for Cc1ccc(S(=O)(=O)c2c(C)cc(C)nc2N2CCCCC2)cc1 ?
BL2 CD40 inh: 13

What do the screens show for `C[C@@H]1CN([C@H](C)CO)C(=O)c2ccccc2-c2ccccc2CO[C@@H]1CN(C)Cc1ccccc1C(F)(F)F`?
BL2 CD40 inh: 83*[25 µM]

How did CCS(=O)(=O)N(C)[C@H]1c2cc(C#N)ccc2OC(C)(C)[C@@H]1O do in these assays?
BL2 CD40 inh: 2[25 µM]

Results for O=C1CNC[C@H]2[C@H](c3ccc(C4=CCCC4)cc3)[C@H](CO)N12 ?
BL2 CD40 inh: 20[25 µM]

What do the screens show for `CC(C)(C)[S@@](=O)N1Cc2cc(C(=O)NCC(F)(F)F)nc(-c3cccc(-c4cccc(F)c4)c3)c2[C@H]1CCO`?
BL2 CD40 inh: -13[25 µM]

How did N#C[C@@H]1[C@H](c2ccc(C#CC3(O)CCCC3)cc2)[C@@H](CO)N1C(=O)C1CC1 do in these assays?
BL2 CD40 inh: -8

Results for C[C@H](CO)N1C[C@H](C)[C@@H](CN(C)Cc2ccccc2)OCc2ccccc2-c2ccccc2C1=O ?
BL2 CD40 inh: 7

What do the screens show for `Clc1ccc(-c2cnc3n2CCCCC3)cc1`?
BL2 CD40 inh: -3

How did O=C(CS(=O)(=O)c1ccc(F)cc1)N1CCN(c2ccccc2)CC1 do in these assays?
BL2 CD40 inh: -22

Results for COc1ccccc1C(=O)Nc1ccc2c(c1)C(=O)N(C)[C@H]1CC[C@H](CC(=O)Nc3cc(F)ccc3F)O[C@@H]1CO2 ?
BL2 CD40 inh: 30[25 µM]

Results for O=C(/C=C/c1ccc([N+](=O)[O-])cc1)Nc1ncc([N+](=O)[O-])s1 ?
BL2 CD40 inh: 92*

What do the screens show for `CCS(=O)(=O)N1CC2(CN(C(=O)c3ccc(F)cc3)[C@H](CO)c3[nH]c4cc(OC)ccc4c32)C1`?
BL2 CD40 inh: -1[25 µM]

Results for Cc1ccc(-c2cc(-c3ccccc3)c(C#N)c(N)n2)o1 ?
BL2 CD40 inh: 46*

What do the screens show for `COc1cc2c3nnc(-c4ccccc4)c-3cn(Cc3ccc(F)cc3)c2cc1OC`?
BL2 CD40 inh: 55*

Results for CN1C(=O)c2cc(NC(=O)C3CC3)ccc2OC[C@H]2O[C@H](CC(=O)NCc3ccccc3F)CC[C@@H]21 ?
BL2 CD40 inh: 2

What do the screens show for `CCc1nc2ccccc2n1Cc1ccc(OC)c(OC)c1`?
BL2 CD40 inh: 5

Results for CCC(=O)N[C@H]1C=C[C@H](CC(=O)NCCN2CCCCC2)O[C@@H]1CO ?
BL2 CD40 inh: 0

Results for CC[C@@H]1CC=CC[C@@H](C)Oc2ccccc2C(=O)N(C)[C@@H](C)C(=O)N1 (mixture of isomers) ?
BL2 CD40 inh: 4[25 µM]

Compound activity: PubChem, Broad Institute
